Mtb MenB inh: M. tuberculosis MenB inhibitors, primary screen, biochemical, absorbance; 0.43% of 100,000 active; MenB enzyme assay, absorbance read-out; inhibition, % (concentration not given with the values); 1,4-dihydroxy-2-naphthoyl-CoA synthase (Mycobacterium tuberculosis (strain ATCC 25618 / …; in the data active = inhibition above about 21%, passing the limit was not always enough
Polio RdRp inh: poliovirus RdRp elongation inhibitors, primary screen, biochemical, fluorescence polarization, total intensity. poliovirus polymerase elongation; hits give low values. 0.66% of 150,000 active. Genome polyprotein (Poliovirus type 1 (strain Mahoney)), P03300. % elongation, % (compound at 16.7 µg/mL); in the data active = % elongation below about 90%
Target sequence (P03300 1749-2209 limits assumed): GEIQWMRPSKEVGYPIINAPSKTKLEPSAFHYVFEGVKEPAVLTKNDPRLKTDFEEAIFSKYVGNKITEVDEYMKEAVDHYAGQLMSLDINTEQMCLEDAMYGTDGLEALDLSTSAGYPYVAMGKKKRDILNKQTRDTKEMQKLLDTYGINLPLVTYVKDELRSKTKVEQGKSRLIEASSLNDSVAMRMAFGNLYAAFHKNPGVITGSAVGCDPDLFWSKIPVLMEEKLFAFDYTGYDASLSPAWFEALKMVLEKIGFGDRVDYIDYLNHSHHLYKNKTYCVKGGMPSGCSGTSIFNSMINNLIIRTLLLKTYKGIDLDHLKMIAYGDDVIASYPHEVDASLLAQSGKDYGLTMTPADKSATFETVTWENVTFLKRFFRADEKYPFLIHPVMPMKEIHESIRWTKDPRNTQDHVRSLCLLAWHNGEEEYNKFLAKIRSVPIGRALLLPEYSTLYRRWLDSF
AID504770: growth inhibition of E. coli YBA685, primary screen, V. cholerae RctB inhibitors. E. coli YBA685 rctB-dependent plasmid, OD600 growth, 3 h; hits give low values. 0.27% of 130,000 active. z-score (test concentration not listed); in the data active = z-score below about -2, passing the limit was not always enough
Mtb MbtI inh: MbtI salicylate synthase inhibitors, primary screen, biochemical, fluorescence intensity; purified MbtI enzyme, fluorescence intensity read-out; 0.89% of 100,000 active; P9WFX0; inhibition, % (no concentration beside the values); in the data active = inhibition mostly above about 56%, no sharp cut-off; inactive = mostly below about 77%
An asterisk follows results filed as active; nt = no result shown. Only some compounds are listed: those with a hit (about 1.4% of all), similar ones and a draw of the others.

SMILES	Mtb MenB inh	Polio RdRp inh	AID504770	Mtb MbtI inh
CN(CCNC(=O)c1nc(-c2cccnc2)no1)C1CCCCC1	11	101	0.45	-12
CCc1c(C)sc(NC(=O)CCCC(=O)O)c1C(N)=O	-2	81*	-0.55	nt
FC(F)(F)c1cccc(Nc2nc3nonc3nc2Nc2ccc(Cl)cc2)c1	nt	114	nt	nt
S=c1[nH]nc(-c2ccncc2)n1CCc1ccccc1	-11	100	-0.55	14
Cc1ccc(CSCc2ccc(C(=O)NC3CCCC3)o2)cc1	0	102	-0.5	-1
O=C1Cc2ccccc2C(=O)N1Cc1ccco1	nt	76*	0.65	-7
S=c1[nH]c2ccccc2n1CCOc1ccccc1	-72	99	0.2	95*
Cc1cc(C)c(C#N)c(SCC(=O)Nc2nccs2)n1	nt	nt	-0.5	nt
O=C(Oc1ccc(Br)cc1F)C1CC(=O)N(c2ccc3c(c2)OCCO3)C1 (stereo not drawn)	-33	87*	-0.9	2
CC(C)c1nc(=S)[nH][nH]1	-8	84*	0.2	87*
C=CCC1Cc2ccccc2C(C)N1 (stereo not drawn)	nt	nt	0.6	4
CCOC(=O)c1ccccc1NC(=O)CN1CCCN(Cc2cc(C)ccc2C)S1(=O)=O	nt	111	nt	nt
Cn1nc(-c2ccc(C(C)(C)C)cc2)cc1N	nt	nt	-0.65	nt
O=C(c1cccs1)N(Cc1nc2sc3c(c2c(=O)[nH]1)CCCC3)C1CCCC1	-38	104	-0.65	4
NC(=O)N1C(=O)C=CC1=O	-2	nt	-8.5*	81
CC(C)(C)NC(=O)C1CC(=O)OC1(C)C (stereo not drawn)	-9	100	0.4	-6
CC(=O)Oc1c(Br)cc2oc(=O)sc2c1Br	-65	99	0.5	91*
CSC1=NSC2=NC(=O)/C(=C\c3cccs3)C(=N)N12	-61	99	-0.85	100*
COc1ccc2c(c1)C(C(C#N)C#N)c1c(nc(N)c(C#N)c1N)O2 (stereo not drawn)	-25	96	-3*	64
N=C1SCC(=O)N1c1nccs1	-13	102	-4.6*	nt
COc1cccc(N=C2NNC(C)=C(C(=O)N(C)C)S2)c1	-7	83*	-0.75	59*
Cc1ccc2nc(SCC(=O)N3CCCCC3)c(C#N)cc2c1	41*	102	1.1	0
CCCCc1ccc(NC(=O)CSc2nc(C3CCCCC3)c(C#N)c(=O)[nH]2)c(C)c1	-13	98	-0.05	1
O=S(=O)(Nc1ccc(OC(F)(F)F)cc1)c1cccc2nsnc12	nt	nt	2.1	nt
CCOC(OCC)n1c(=S)n(C(OCC)OCC)c2ccccc21	-17	83*	0.75	94*
SMILES	Mtb MenB inh	Polio RdRp inh	AID504770	Mtb MbtI inh
CCN1CSC(=S)N(Cc2ccccc2)C1	-58	101	-2.9*	0
COC1(NS(=O)(=O)c2ccc(C)cc2)C(C)=CC(=O)C=C1C	nt	nt	0.45	94*
Cc1c(C(=O)Nc2ccccc2Br)oc2ccc(S(=O)(=O)N3CCOCC3)cc12	nt	104	nt	nt
COc1cccc(NC(=O)Cn2sc3ccccc3c2=O)c1	-62	105	-2.5*	98
Nc1ccc2nc(CCCO)[nH]c2c1	28	54*	0.75	59
O=C(O)Cc1c(-c2ccc(Cl)cc2)nc2ccccc2c1C(=O)O	nt	nt	-0.6	nt
O=C(Nc1cc(C(F)(F)F)cc(C(F)(F)F)c1)C(=S)NCCNc1cccc2ccccc12	-8	71*	0.25	nt
CCn1c(CNC(=O)C23CC4CC(CC(C4)C2)C3)nnc1SCC(=O)Nc1ccccc1	nt	100	nt	nt
Oc1ccc(C(=S)N2CCOCC2)cc1	-7	101	1.5	52
CCOC(=O)C1CCN(S(=O)(=O)c2cc(-c3cc(C)no3)ccc2C)CC1	nt	111	nt	nt
O=C(N[C@@H](Cc1ccccc1)C(=O)OCc1ccccc1)c1ccco1	-11	80*	0.2	-8
COCCn1c(SCC(=O)Nc2cccc(C)c2C)nc2c(oc3ccccc32)c1=O	nt	107	nt	nt
CC(=O)n1c2ccccc2c2nc(N)sc21	-8	81*	-1.9	52
CN(c1ccccc1)S(=O)(=O)c1ccc(Cl)cc1	-18	106	-0.75	nt
O=C(CSc1nc2ccccc2s1)NNc1ncnc2c1cnn2Cc1ccccc1	6	100	1.7	56*
CC(=O)Nc1ccc(OCC(O)Cn2ccnc2)cc1 (stereo not drawn)	31*	103	2.4	0
O=c1/c(=C\c2ccccc2)sc2nc3ccccc3n12	nt	97	-0.4	29
CCOc1ccc(/C=N/O)cc1	26*	104	0.6	10
CC1(C)Cc2c(c(N3CCNCC3)[nH]c(=S)c2C#N)CO1	-9	102	-1.6	95*
COC(=O)c1c(NC(=O)c2ccc(OC)cc2OC)sc2c1CCCCC2	nt	100	nt	nt
CCN(CC)CCNCc1ccc(-c2ccccc2)o1	33*	102	-0.2	11
c1ccc(CCn2nnnc2C(c2cccnc2)N2CCCCC2)cc1 (stereo not drawn)	-12	104	-0.65	-9
CC(=O)NCCC(=O)N1CCCSC1=Nc1c(C)cccc1C	-3	88*	0.05	-4
CCOC(=O)CC(=O)c1c[nH]c2ccccc12	-19	112	-2.2*	nt
CCOc1ccc(-c2cnc(N)s2)cc1	-1	62*	-0.7	nt
SMILES	Mtb MenB inh	Polio RdRp inh	AID504770	Mtb MbtI inh
COc1ccc(Cn2c(=O)[nH]c3cc(C(=O)NC4CCN(Cc5ccccc5)CC4)ccc32)cc1	30*	104	1.4	7
Cc1nc(-c2ccc3[nH]c(=O)oc3c2)cs1	-13	74*	-1.8	97*
Cc1cnc(C)c(N(C)C)n1	31*	57*	1.1	70
CC1CN(C)C(C)c2c1oc1ccc(N)cc21 (stereo not drawn)	-51	100	0.05	-119
COc1cccc(CNC(=O)CSc2ncc3c(n2)-c2cc(Cl)ccc2N(C)S3(=O)=O)c1	nt	112	nt	nt
CCN1CSC(=S)N(CC)C1	-17	101	-2.5*	-6
COc1ccccc1CNC(=O)CN1C(=O)c2cccnc2Oc2ccccc21	nt	103	nt	nt
N#CSCC(=O)N1c2ccccc2CCc2ccccc21	33*	100	0.7	21
COC(=O)c1ccc(O)c(C(=O)OC)c1	-2	0.0*	-0.15	-126
CC1=C/C(=N\OC(=O)Cc2ccccc2)C(C)=CC1=O	-135	104	-1.1	3
Cc1c(-c2ccccc2)nc2ccccc2c1C(=O)O	34*	103	1.2	-3
O=C(N/N=C1/C(=O)c2cccc3cccc1c23)c1ccncc1	-32	89*	0.3	3
Cc1cccc(O)c1O	-14	102	0	86*
CC(=S)Nc1ccc2c(c1)OCO2	-15	72*	-0.15	73*
CN(C(=O)CSc1nncn2c1cc1sccc12)c1ccccc1	33*	98	-0.5	6

Screening results: PubChem, ICCB-Longwood Screening Facility, Harvard Medical School
